Growth data for 13 compounds are collected here from PubChem BioAssay (NCI).

The panel holds about 83,000 compounds, 20% with a hit somewhere; the sample as a whole holds those more often.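 Single-dose data. Exposure time 48 hours. Values below 10 considered active.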 The source made the active and inactive calls.

This test concerns MDA-MB-468 breast. Briefly: NCI-60 one-dose screen, 48 h (100 = growth as untreated, 0 = no growth, -100 = all killed). To be noted: 10 µM unless noted.
Consider `O=[N+]([O-])c1cc([N+](=O)[O-])c(Cl)c(Cl)c1Cl`, for which the growth is -57.3% (active).
For `C[C@H](O)CCC(=O)c1ccoc1`, the growth was 98.7% (inactive).
The value for `COc1cc(OC)c(S(=O)(=O)N(CCCl)CCCl)cc1C(=O)/C=C/c1ccc(Cl)cc1` was 47.6% (inactive); that for `CC1=C(CNO)C2=C(C)C3(CC3)[C@@](C)(O)C(=O)C2=C1` was -62.9% (active); that for `c1cc2c(c3c1CCNC3)OCO2` was 87.4% (inactive).
The value for `COC(=O)[C@@H](C)C[C@H](Cc1ccc(F)cc1)NC(=O)c1csc([C@@H](C[C@H](C(C)C)N(C)C(=O)[C@@H](NC(=O)[C@H]2CCCCN2C)C(C)C)OC(C)=O)n1` was 21% (inactive).
The value for `Clc1ccc(CO/N=C(\Cn2ccnc2)c2ccc(Cl)cc2Cl)c(Cl)c1` was -24.5% (active).
For `C/C(=C\c1ccn(-c2ccc(N)cc2F)n1)[C@@H]1C[C@@H]2O[C@]2(C)CCC[C@H](C)[C@H](O)[C@@H](C)C(=O)C(C)(C)[C@@H](O)CC(=O)O1`, the growth is 8.6% (active).
The value for `CC(C)CCC1(CCO)C(=O)NC(=S)NC1=O` was 108% (inactive).
As for `CC(=O)OC1CCC2(C)C(=CCC3C4CC(CN5CC5)C(=O)C4(C)CCC32)C1` (stereo not drawn), the growth was 1.98% (active).
The value for `O=C(CC1(O)C(=O)N(Cc2ccccc2)c2ccc(F)cc21)c1ccc(C(=O)NCC2CCC3(CC2)OOC2(CCCCC2)OO3)cc1` (stereo not drawn) was -41.8% (active).
Then `COc1cc(/C=C\c2cc(OC)c(OC)c(OC)c2)cc(N/C=C\C(=O)c2cc(OC)c(OC)c(OC)c2)c1OC`, with -10.6% (active); and `COC(=O)[C@@H](C)C[C@H](Cc1ccccc1)NC(=O)c1csc([C@@H](C[C@H](C(C)C)N(C)C(=O)[C@@H](NC(=O)[C@H]2CCCCN2C)C(C(F)(F)F)C(F)(F)F)OC(C)=O)n1`, with 51.7% (inactive).
